# Where a structure was tested more than once in an assay, its records may differ in their call. Activity calls are given as the source filed them. Calls come from the whole dose curve.
# Settings: Ebola virus entry assay, green fluorescence channel
Structure (SMILES),AC50,outcome
CN1[C@@H]2CC[C@H]1CC(OC(c1ccccc1)c1ccccc1)C2 (stereo partly specified),3.06 µM (active),
CC[C@H]1OC(=O)[C@H](C)[C@@H](O[C@H]2C[C@@](C)(OC)[C@@H](O)[C@H](C)O2)[C@H](C)[C@@H](O[C@@H]2O[C@H](C)C[C@H](N(C)C)[C@@H]2O)[C@](C)(O)C[C@@H](C)CN(C)[C@H](C)[C@@H](O)[C@]1(C)O,7.69 µM (active),
CNCCCC12CCC(c3ccccc31)c1ccccc12,6.85 µM (active),
CO[C@H]1C[C@@H]2CC[C@@H](C)[C@@](O)(O2)C(=O)C(=O)N2CCCC[C@@H]2C(=O)O[C@H]([C@@H](C)C[C@@H]2CC[C@H](O)[C@H](OC)C2)CC(=O)[C@H](C)C=C(C)[C@@H](O)[C@@H](OC)C(=O)[C@H](C)C[C@H](C)C=CC=CC=C1C,17.7 µM (active),
CN1CCN(CCCN2c3ccccc3Sc3ccc(C(F)(F)F)cc32)CC1,,inactive
CC[C@H]1OC(=O)[C@H](C)[C@@H](O[C@H]2C[C@@](C)(OC)[C@@H](O)[C@H](C)O2)C(C)[C@@H](O[C@@H]2O[C@H](C)C[C@H](N(C)C)[C@@H]2O)[C@](C)(OC)C[C@@H](C)C(=O)[C@H](C)[C@@H](O)[C@]1(C)O (stereo partly specified),5.44 µM (active),
CCCSc1ccc2nc(NC(=O)OC)[nH]c2c1,,inactive
CN(C)CCCN1c2ccccc2CCc2ccc(Cl)cc21,7.69 µM (active),
CCCNCC(O)COc1ccccc1C(=O)CCc1ccccc1 (stereo unspecified),,inactive
Cc1nnc(C(C)C)n1C1C[C@H]2CC[C@@H](C1)N2CC[C@H](NC(=O)C1CCC(F)(F)CC1)c1ccccc1 (stereo partly specified),,inactive
CC[C@]1(O)C[C@H]2CN(CCc3c([nH]c4ccccc34)[C@@](C(=O)OC)(c3cc4c(cc3OC)N(C=O)[C@H]3[C@@](O)(C(=O)OC)[C@H](OC(C)=O)[C@]5(CC)C=CCN6CC[C@]43[C@@H]65)C2)C1,0.217 µM (active),
CC[C@]1(O)C[C@@H]2CN(CCc3c([nH]c4ccccc34)[C@@](C(=O)OC)(c3cc4c(cc3OC)N(C)[C@H]3[C@@](O)(C(=O)OC)[C@H](OC(C)=O)[C@]5(CC)C=CCN6CC[C@]43[C@@H]65)C2)C1,0.137 µM (active),
CCC1=C[C@@H]2CN(C1)Cc1c([nH]c3ccccc13)[C@@](C(=O)OC)(c1cc3c(cc1OC)N(C)[C@H]1[C@@](O)(C(=O)OC)[C@H](OC(C)=O)[C@]4(CC)C=CCN5CC[C@]31[C@@H]54)C2,0.109 µM (active),
CN1CCC[C@@H]1CCO[C@](C)(c1ccccc1)c1ccc(Cl)cc1,1.93 µM (active),
CO[C@H]1C[C@@H]2CC[C@@H](C)[C@@](O)(O2)C(=O)C(=O)N2CCCC[C@@H]2C(=O)O[C@H]([C@H](C)C[C@@H]2CC[C@H](OCCO)[C@H](OC)C2)CC(=O)[C@H](C)C=C(C)[C@@H](O)[C@@H](OC)C(=O)[C@H](C)C[C@H](C)C=CC=CC=C1C,,inactive
CC/C(=C(\c1ccccc1)c1ccc(OCCN(C)C)cc1)c1ccccc1,1.53 µM (active),inactive
COc1cc2c(c(OC)c1OC)-c1ccc(OC)c(=O)cc1[C@@H](NC(C)=O)CC2,0.0968 µM (active),
C[C@@H]1O[C@@H](O[C@H]2CC[C@@]3(C)[C@H](CC[C@@H]4[C@H]3C[C@@H](O)[C@]3(C)[C@@H](C5=CC(=O)OC5)CC[C@]43O)C2)C[C@H](O)[C@@H]1O[C@H]1C[C@H](O)[C@H](O[C@H]2C[C@H](O)[C@@H](O)[C@@H](C)O2)[C@H](C)O1 (stereo in doubt),0.112 µM (active),
COC(=O)Nc1nc2ccc(C(=O)c3ccccc3)cc2[nH]1,6.11 µM (active),
CCCCc1oc2ccc(NS(C)(=O)=O)cc2c1C(=O)c1ccc(OCCCN(CCCC)CCCC)cc1,,inactive
COc1cccc2c1C(=O)c1c(O)c3c(c(O)c1C2=O)C[C@@](O)(C(C)=O)C[C@H]3O[C@H]1C[C@H](N)[C@H](O)[C@H](C)O1,,inactive
COC(=O)Nc1nc2ccc(C(=O)c3cccs3)cc2[nH]1,0.685 µM (active),
CN(C)CCOc1ccc(/C(=C(/CCCl)c2ccccc2)c2ccccc2)cc1,1.93 µM (active),
CCN(CC)CCNC(=O)c1c(C)[nH]c(/C=C2\C(=O)Nc3ccc(F)cc32)c1C,,inactive
C[C@]12CC[C@@H]3c4ccc(O)cc4C[C@@H](CCCCCCCCCS(=O)CCCC(F)(F)C(F)(F)F)[C@H]3[C@@H]1CC[C@@H]2O (stereo partly specified),3.06 µM (active),

# Source: PubChem BioAssay AID1117299 (National Center for Advancing Translational Sciences (NCATS), 2015)
